# Test results published in PubChem BioAssay (Tox21).
# Unmarked numbers belong to inactive results. Inconclusive results are not listed. Where a call stands in place of a potency, no number is given. Activity calls are given as the source filed them. Calls come from the whole dose curve; as a rule, active = well fitted curve in the direction sought with a large enough effect in the repeat runs; inconclusive = weak or mixed curves; inactive = no such curve, though single readings can be large; an effect the other way counts as inactive or inconclusive.
# What was measured:
# [1] = qHTS RealTime-Glo MT Cell Viability Assay in HepG2 cells - 40 hour (AID 1224870); note: nearly all actives have a fitted effect of over 50% in size; note: potency is the fitted concentration of half-maximal effect
# Method in brief: (§1)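 HepG2 cells (600/well) mixed with RealTime-Glo MT reagent, settled 5 h at 37 C/5% CO2 before compound addition. Nonlytic NanoLuc luminescence from viable-cell prosubstrate reduction read repeatedly during 40 h treatment at 37 C.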
# [2] = qHTS RealTime-Glo MT Cell Viability Assay in HepG2 cells - 8 hour (AID 1224873); note: nearly all actives have a fitted effect of over 55% in size
# Method in brief: as §1
# [3] = qHTS RealTime-Glo MT Cell Viability Assay in HEK293 cells - 40 hour (AID 1224874); details: RealTime-Glo luminescence; max response: active compounds read low; note: nearly all actives have a fitted effect of over 50% in size; note: potency is the fitted concentration of half-maximal effect
# Method in brief: (§2)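 HEK293 cells mixed with RealTime-Glo reagents (NanoLuc plus cell-permeant prosubstrate) at 600 cells/well, preincubated 5 h at 37 C/5% CO2, then given 23 nL compound in DMSO. Nonlytic luminescence from viable cells was read at 0, 8, 16, 24, 32 and 40 h.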
# [4] = qHTS RealTime-Glo MT Cell Viability Assay in HepG2 cells - 32 hour (AID 1224877); note: nearly all actives have a fitted effect of over 55% in size
# Method in brief: (§3)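 Real-time, nonlytic viability: 600 HepG2 cells/well mixed with NanoLuc enzyme plus prosubstrate; 5 h settle, compound (DMSO) added by pintool; luminescence monitored over 40 h at 37 C.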
# [5] = qHTS RealTime-Glo MT Cell Viability Assay in HEK293 cells - 0 hour (AID 1224880); note: top concentration of the series differs between compounds; nearly all actives have a fitted effect of over 45% in size
# Method in brief: as §2
# [6] = A CellTox Green Cytotoxicity Assay to monitor cytotoxicity in HEK293 cells - 32 hour (AID 1224881); note: nearly all actives have a fitted effect of over 40% in size; note: potency is the fitted concentration of half-maximal effect
# Method in brief: (§4)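 HEK293 cells premixed with CellTox Green dye were seeded at 600 cells/well and left 5 h at 37 C/5% CO2 before pin transfer of 23 nL compound in DMSO. Fluorescence from dye bound to dead-cell DNA was read during 40 h treatment.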
# [7] = qHTS RealTime-Glo MT Cell Viability Assay in HepG2 cells - 16 hour (AID 1224885); note: nearly all actives have a fitted effect of over 50% in size
# Method in brief: as §3
# [8] = qHTS RealTime-Glo MT Cell Viability Assay in HEK293 cells - 24 hour (AID 1224886); note: nearly all actives have a fitted effect of over 50% in size; note: potency is the fitted concentration of half-maximal effect; for activity change, negative = cytotoxicity: top concentration of the series differs between compounds
# Method in brief: (§5)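 Cells + reagent dispensed (600 cells/well, HEK293) → 5 h at 37 C/5% CO2 → 23 nL compound in DMSO pinned → 40 h at 37 C → luminescence read at 0, 8, 16, 24, 32, 40 h.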
# [9] = qHTS RealTime-Glo MT Cell Viability Assay in HEK293 cells - 8 hour (AID 1224887); note: nearly all actives have a fitted effect of over 50% in size; note: potency is the fitted concentration of half-maximal effect; for activity change, negative = cytotoxicity: top concentration of the series differs between compounds
# Method in brief: as §2
# [10] = A CellTox Green Cytotoxicity Assay to monitor cytotoxicity in HEK293 cells - 16 hour (AID 1224888); note: nearly all actives have a fitted effect of over 35% in size
# Method in brief: as §4
# [11] = qHTS RealTime-Glo MT Cell Viability Assay in HepG2 cells - 0 hour (AID 1224889); note: nearly all actives have a fitted effect of over 50% in size
# Method in brief: as §3
# [12] = qHTS RealTime-Glo MT Cell Viability Assay in HEK293 cells - 16 hour (AID 1224872); note: nearly all actives have a fitted effect of over 50% in size; note: potency is the fitted concentration of half-maximal effect; for activity change, negative = cytotoxicity: top concentration of the series differs between compounds
# Method in brief: as §5
# [13] = A CellTox Green Cytotoxicity Assay to monitor cytotoxicity in HepG2 cells - 16 hour (AID 1224876); note: nearly all actives have a fitted effect of over 45% in size
# Method in brief: (§6)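 HepG2 cells were seeded together with the CellTox Green dye at 600 cells/well, left 5 h at 37 C/5% CO2, then given compounds in DMSO. Fluorescence from dye bound to dead-cell DNA was read repeatedly over 40 h of treatment at 37 C.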
# [14] = A CellTox Green Cytotoxicity Assay to monitor cytotoxicity in HepG2 cells - 24 hour (AID 1224878); note: nearly all actives have a fitted effect of over 45% in size; note: potency is the fitted concentration of half-maximal effect
# Method in brief: as §6
# [15] = A CellTox Green Cytotoxicity Assay to monitor cytotoxicity in HepG2 cells - 40 hour (AID 1224879); note: nearly all actives have a fitted effect of over 40% in size; note: potency is the fitted concentration of half-maximal effect
# Method in brief: as §6
# [16] = A CellTox Green Cytotoxicity Assay to monitor cytotoxicity in HepG2 cells - 0 hour (AID 1224882); note: nearly all actives have a fitted effect of over 35% in size
# Method in brief: as §6
# [17] = A CellTox Green Cytotoxicity Assay to monitor cytotoxicity in HEK293 cells - 8 hour (AID 1224884); note: nearly all actives have a fitted effect of over 35% in size
# Method in brief: as §4
# [18] = A CellTox Green Cytotoxicity Assay to monitor cytotoxicity in HEK293 cells - 24 hour (AID 1224875); note: series mostly up to about 77 µM; nearly all actives have a fitted effect of over 45% in size
# Method in brief: as §4
# [19] = A CellTox Green Cytotoxicity Assay to monitor cytotoxicity in HepG2 cells - 32 hour (AID 1224883); note: nearly all actives have a fitted effect of over 50% in size; note: potency is the fitted concentration of half-maximal effect
# Method in brief: as §6
# [20] = A CellTox Green Cytotoxicity Assay to monitor cytotoxicity in HEK293 cells - 40 hour (AID 1224871); note: nearly all actives have a fitted effect of over 45% in size; note: potency is the fitted concentration of half-maximal effect
# Method in brief: as §4
smiles,measurement,setting,value
Oc1ccc2c(c1)Cc1ccccc1-2,Potency,[1],inactive
same,Potency,[2],inactive
same,Potency,[3],19.5 µM (active)
same,Potency,[4],inactive
same,Potency,[5],inactive
same,Potency,[6],inactive
same,Potency,[7],inactive
same,Potency,[8],19.5 µM (active)
same,Potency,[9],21.9 µM (active)
same,Potency,[10],inactive
same,Potency,[11],inactive
CCCCC(CC)COS(=O)(=O)O (stereo not given),Potency,[1],inactive
same,Potency,[12],inactive
same,Potency,[2],inactive
same,max response,[3],-1.73%
same,Potency,[13],inactive
same,Potency,[4],inactive
same,Potency,[14],inactive
same,Potency,[15],inactive
same,Potency,[5],inactive
same,Potency,[16],inactive
same,Potency,[17],inactive
same,Potency,[7],inactive
same,Potency,[8],inactive
same,Potency,[9],inactive
same,Potency,[11],inactive
CO[C@@H]1[C@@H](OC)[C@H](C)[C@@](O)(CC(=O)O)O[C@H]1[C@H](C)[C@H]1O[C@@]2(CC[C@@](C)([C@H]3CC[C@@](C)([C@@H]4O[C@@H]([C@H]5O[C@](C)(O)[C@H](C)C[C@@H]5C)C[C@@H]4OC4C[C@H](OC)[C@@H](OC)[C@H](C)O4)O3)O2)C[C@H](O)[C@H]1C (stereo not given in full),Potency,[1],6.01 µM (active)
same,Potency,[3],2.39 µM (active)
same,Potency,[18],inactive
same,Potency,[14],12 µM (active)
same,Potency,[15],6.74 µM (active)
same,Potency,[5],inactive
same,Potency,[19],9.52 µM (active)
same,Potency,[17],inactive
same,Potency,[8],3.38 µM (active)
same,Potency,[9],8.49 µM (active)
same,Potency,[10],inactive
same,Potency,[11],inactive
CNS(=O)(=O)c1cc(C(=O)N2CCC(CCN3C4CCC3CC(n3c(C)nc5ccccc53)C4)(c3cccc(F)c3)CC2)c(Cl)cc1F (stereo not given),Potency,[20],inactive
same,Potency,[12],4.36 µM (active)
same,Potency,[3],4.36 µM (active)
same,Potency,[18],inactive
same,Potency,[13],inactive
same,Potency,[14],inactive
same,Potency,[15],inactive
same,Potency,[5],inactive
same,Potency,[6],inactive
same,Potency,[16],inactive
same,Potency,[19],inactive
same,Potency,[17],inactive
same,Potency,[8],4.36 µM (active)
same,Potency,[10],inactive
CCCCCCCCCCCCCCN(C)C,"activity change, negative = cytotoxic",[1],10.3% [at 15.8 µM]
same,"viability change, negative = cytotoxic",[2],-0.602% [at 15.8 µM]
same,max response,[3],-29.2%
same,activity change,[18],"-31.5% [at 15.8 µM, active compounds read high]"
same,cytotoxicity increase,[13],-1.78% [at 15.8 µM]
same,"activity change, negative = cytotoxic",[4],5.76% [at 15.8 µM]
same,cytotoxicity,[14],-3.33% [at 15.8 µM]
same,cytotoxicity increase,[15],-7.14% [at 15.8 µM]
same,"activity change, negative = cytotoxicity",[5],0% [at 15.8 µM]
same,cytotoxicity increase,[6],-32.2% [at 15.8 µM]
same,cytotoxicity,[16],-1.15% [at 15.8 µM]
same,cytotoxicity increase,[17],-28% [at 15.8 µM]
same,"activity change, negative = cytotoxic",[7],-0.238% [at 15.8 µM]
same,activity change,[10],"-30.9% [at 15.8 µM, active compounds read high]"
same,"activity change, negative = cytotoxicity",[11],-19.6% [at 15.8 µM]
FC(F)(F)C(F)(F)C(F)(F)C(F)(F)CCI,Potency,[1],inactive
same,Potency,[2],inactive
same,max response,[3],-4.67%
same,Potency,[18],inactive
same,Potency,[4],inactive
same,Potency,[14],inactive
same,Potency,[15],inactive
same,Potency,[5],inactive
same,Potency,[6],inactive
same,Potency,[16],inactive
same,Potency,[19],inactive
same,Potency,[17],inactive
same,Potency,[7],inactive
same,Potency,[8],inactive
same,Potency,[9],inactive
same,Potency,[10],inactive
same,Potency,[11],inactive
O=C(/C=C/c1ccc([N+](=O)[O-])cc1)c1ccccc1,Potency,[20],17.4 µM (active)
same,Potency,[12],24.6 µM (active)
same,Potency,[2],inactive
same,Potency,[3],24.6 µM (active)
same,Potency,[14],21.9 µM (active)
same,Potency,[15],21.9 µM (active)
same,Potency,[5],inactive
same,Potency,[6],17.4 µM (active)
same,Potency,[16],inactive
same,Potency,[17],inactive
same,Potency,[7],inactive
same,Potency,[8],31 µM (active)
same,Potency,[10],inactive
same,Potency,[11],inactive
CCc1ccc(C)cc1,Potency,[1],inactive
same,Potency,[2],inactive
same,max response,[3],11.4%
same,Potency,[18],inactive
same,Potency,[14],inactive
same,Potency,[15],inactive
same,Potency,[5],inactive
same,Potency,[6],inactive
same,Potency,[16],inactive
same,Potency,[19],inactive
same,Potency,[7],inactive
same,Potency,[8],inactive
same,Potency,[9],inactive
same,Potency,[10],inactive
same,Potency,[11],inactive
CCOC(=O)c1c(N)sc2c1CCN(Cc1ccccc1)C2,Potency,[1],inactive
same,Potency,[2],inactive
same,Potency,[3],19 µM (active)
same,Potency,[13],inactive
same,Potency,[4],inactive
same,Potency,[14],inactive
same,Potency,[15],inactive
same,Potency,[5],inactive
same,Potency,[6],inactive
same,Potency,[19],inactive
same,Potency,[17],inactive
same,Potency,[7],inactive
same,Potency,[8],19 µM (active)
same,Potency,[10],inactive
same,Potency,[11],inactive
CCCCCC,Potency,[1],inactive
same,Potency,[12],inactive
same,Potency,[2],inactive
same,max response,[3],0.47%
same,Potency,[18],inactive
same,Potency,[14],inactive
same,Potency,[15],inactive
same,Potency,[5],inactive
same,Potency,[6],inactive
same,Potency,[19],inactive
same,Potency,[17],inactive
same,Potency,[8],inactive
same,Potency,[9],inactive
same,Potency,[10],inactive
same,Potency,[11],inactive
CC1CCc2nccnc21 (stereo not given),Potency,[1],inactive
same,Potency,[2],inactive
same,max response,[3],-2.75%
same,Potency,[18],inactive
same,Potency,[4],inactive
same,Potency,[5],inactive
same,Potency,[6],inactive
same,Potency,[19],inactive
same,Potency,[17],inactive
same,Potency,[7],inactive
same,Potency,[8],inactive
same,Potency,[9],inactive
same,Potency,[10],inactive
Cc1cc(CCCOc2c(C)cc(-c3noc(C(F)(F)F)n3)cc2C)on1,Potency,[1],inactive
same,Potency,[2],inactive
same,Potency,[18],inactive
same,Potency,[13],inactive
same,Potency,[4],inactive
same,Potency,[14],inactive
same,Potency,[15],inactive
same,Potency,[5],inactive
same,Potency,[6],inactive
same,Potency,[16],inactive
same,Potency,[19],inactive
same,Potency,[17],inactive
same,Potency,[7],inactive
same,Potency,[10],inactive
same,Potency,[11],inactive
CC(C)COC(=O)c1ccc(O)cc1,Potency,[1],inactive
same,Potency,[2],inactive
same,Potency,[13],inactive
same,Potency,[4],inactive
same,Potency,[5],inactive
same,Potency,[16],inactive
same,Potency,[17],inactive
same,Potency,[7],inactive
same,Potency,[11],inactive
